Active and inactive are the calls of the source.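 How the source made its calls: active means CXCR6 mean IC50 below 15 µM, and neither CCR6 nor CXCR5 mean IC50 under five times that; inactive means the rest.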
Target: C-C chemokine receptor type 6 (Homo sapiens) (UniProt P51684)
Experiment: chemokine receptor panel antagonism: CCR6, CXCR5, CXCR6, profiling panel, selectivity assay for CXCR6 antagonist project, cell-based, CHO-K1 PathHunter beta-arrestin, luminescence (AID 651601)
Settings: antagonist mode, mean of runs

Chain of C-C chemokine receptor type 6 (Homo sapiens) (P51684 whole entry, looked up): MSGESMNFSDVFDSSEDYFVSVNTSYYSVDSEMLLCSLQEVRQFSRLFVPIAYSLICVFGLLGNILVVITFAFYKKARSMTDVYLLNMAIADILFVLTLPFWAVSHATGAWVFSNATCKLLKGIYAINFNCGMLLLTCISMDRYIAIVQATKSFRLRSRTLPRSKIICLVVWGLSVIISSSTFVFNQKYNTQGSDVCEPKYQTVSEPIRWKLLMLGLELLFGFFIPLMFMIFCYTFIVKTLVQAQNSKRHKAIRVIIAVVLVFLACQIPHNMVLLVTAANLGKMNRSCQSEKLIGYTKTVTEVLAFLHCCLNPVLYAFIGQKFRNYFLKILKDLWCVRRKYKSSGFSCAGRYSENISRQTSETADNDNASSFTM

outcome, inactive:
COc1cccc(C(=O)NC2CC3CCCC(C2)N3CC(=O)Nc2ccccc2C(F)(F)F)c1 (stereo unspecified)
COc1cccc(C(=O)NC2CC3CCCC(C2)N3CC(=O)Nc2ccc(N(C)C)cc2)c1 (stereo unspecified)
CN(C)c1ccc(NC(=O)CN2C3CCCC2CC(NC(=O)c2ccccc2)C3)cc1 (stereo unspecified)
COc1cc(C(=O)NC2CC3CCCC(C2)N3CC(=O)Nc2ccccc2)cc(OC)c1OC (stereo unspecified)
O=C(CN1C2CCCC1CC(NC(=O)c1ccccc1)C2)Nc1ccccc1 (stereo unspecified)
O=C(CN1C2CCCC1CC(NC(=O)c1ccccc1)C2)Nc1ccccc1C(F)(F)F (stereo unspecified)

Reference: PubChem BioAssay AID651601 (Sanford-Burnham Center for Chemical Genomics, 2012)
